Pf growth 96h = Primary qHTS for delayed death inhibitors of the malarial parasite plastid, 96 hour incubation; P. falciparum luciferase reporter growth, 96 h; Potency, µM (titrated, usually from 28.7 µM), for the others: at the highest dose activity change, negative = inhibition, hits mostly inhibitors; 320,000 tested, 6.9% active; note: potency is the fitted concentration of half-maximal effect; % is set by controls: 0 for no effect and ±100 for the full control effect
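Two-generation exposure (96 h) targets delayed-death phenotype. Reporter parasites carrying integrated firefly luciferase, in red cells at 2% hematocrit and 0.05% parasitemia final, kept at 37 C, 5% CO2; luminescence loss indicates inhibition.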
Pf growth 48h = Primary qHTS for delayed death inhibitors of the malarial parasite plastid, 48 hour incubation | P. falciparum luciferase growth in erythrocytes, 48 h | Potency, µM (titrated, usually from 28.7 µM), without a hit: top-dose activity change, negative = inhibition, hits mostly inhibitors | 310,000 tested, 5.9% active | AID 504832, 2011; note: potency is the fitted concentration of half-maximal effect; % is set by controls: 0 for no effect and ±100 for the full control effect
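Luciferase-expressing P. falciparum in infected erythrocytes (2% hematocrit, 0.1% parasitemia final) in RPMI 1640/0.5% Albumax were exposed to compound for 48 hours at 37 C, 5% CO2; growth read as luminescence.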
Cycloheximide cs = Cycloheximide Counterscreen for Small Molecule Inhibitors of Shiga Toxin | max response, % | 300,000 tested, 12% active | cell reporter, cycloheximide protein synthesis inhibition counterscreen; in the data active = max response mostly above about 13%, no sharp cut-off; inactive = mostly below about 14%; note: read at 38.3 µM for the half of the compounds with a filed dose; 0% is about no effect
NS1 function inh = qHTS Assay for Inhibitors of Influenza NS1 Protein Function; Potency, µM (doses to about 46.1 µM), inactives show at the highest dose activity, positive = more growth; 270,000 tested, 0.4% active; AID 2326, 2010; calls by dose curve; note: potency is the fitted concentration of half-maximal effect; actives are rising curves; nearly all actives have a fitted effect of over 50% in size
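Growth recovery, yeast-based: influenza A NS1 expressed in S. cerevisiae causes slow growth, and suppressors are detected by OD600. The parent strain without NS1 is used as positive control.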
Sm TGR inh = qHTS Assay for the Inhibitors of Schistosoma Mansoni Peroxiredoxins; Schistosoma mansoni thioredoxin glutathione reductase (TGR), Q962Y6; purified TGR, DTNB reduction, TNB absorbance 405 nm; Potency, µM (highest dose often 114 µM), for the others: top-dose activity change, negative = inhibition, usual class: inhibitors; 360,000 tested, 3% active; AID 485364, 2010; note: potency is the fitted concentration of half-maximal effect; % is set by controls: 0 for no effect and ±100 for the full control effect; nearly all actives have a fitted effect of over 60% in size
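Kinetic colorimetric format: TGR-catalysed, NADPH-driven DTNB reduction monitored via TNB absorbance. Enzyme dispensed at 20 nM; compound exposure 15 min at room temperature before reaction start.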
Shiga inhibitor = A qHTS for Small Molecule Inhibitors of Shiga Toxin. Vero cells, Shiga toxin protein synthesis inhibition reporter. inhibition, % at 38.7 µM. 290,000 tested, 9.2% active. AID 2315, 2010; in the data active = inhibition mostly above about 28%, no sharp cut-off; inactive = mostly below about 43%; note: 0% is about no effect
Starred values were filed as active, the others as inactive; [ ] = remark or other dose. This is a sample that favours compounds with a hit; in the whole collection about 21% have one here. Unless noted, calls come from the whole dose curve; as a rule, active = well fitted curve in the direction sought with a large enough effect; inconclusive = small, poorly fitted or top-dose-only effect, or another doubt; inactive = no such curve, though single readings can be large; an effect the other way counts as inactive or inconclusive.

For O=S(=O)(c1ccccc1)c1nc(-c2ccc(Cl)cc2Cl)oc1N1CCCCCC1 the results were Sm TGR inh 0.7%.
`COc1ccc(OCCC(=O)NC2=NCCS2)cc1` gave Pf growth 96h 8.0%, Pf growth 48h 49.9%, Cycloheximide cs 26.6*, NS1 function inh -9.3%, Sm TGR inh 2.3% and Shiga inhibitor 61.9.
CC1(NC(=O)Cc2c(Cl)cccc2Cl)CCS(=O)(=O)C1 (configuration not stated) was read as Pf growth 96h 15.0%, Pf growth 48h inconclusive and Sm TGR inh -1.9%.
For Cc1cc(Br)ccc1OCC(=O)NNC(=O)C(=O)Nc1ccccc1 the results were Pf growth 96h 74.0%, Pf growth 48h 41.9%, Cycloheximide cs 12.9, NS1 function inh -3.8%, Sm TGR inh 12.7% and Shiga inhibitor 50.3*.
COc1ccccc1NS(=O)(=O)c1cccc(NC(=O)c2cc3ccccc3oc2=O)c1 was read as Pf growth 96h 0.0%, Pf growth 48h 40.0%, Cycloheximide cs 59.6*, NS1 function inh 10.6%, Sm TGR inh 28.7% and Shiga inhibitor 86.8*.
`CCOC(=O)c1cc(CC)sc1NC(=O)COc1ccccc1C` gave Sm TGR inh -3.5%.
For COc1ccc(/C=C2\S/C(=N/S(=O)(=O)c3cccs3)NC2=O)cc1 the results were Pf growth 96h 11.5%, Pf growth 48h -3.8%, Cycloheximide cs -1.8, Sm TGR inh -5.3% and Shiga inhibitor -4.5.
For O=C(Nc1ccc([N+](=O)[O-])cc1)C1C(c2ccccc2)=C1c1ccccc1 the results were Pf growth 96h 17.1%, Pf growth 48h 11.7%, Cycloheximide cs -2.1, NS1 function inh 10.0%, Sm TGR inh 0.4% and Shiga inhibitor -7.8.
CCN(CC(=O)NCc1ccc(Cl)cc1)C(=O)CNS(=O)(=O)c1ccc(NC(C)=O)cc1 was read as Pf growth 96h inconclusive, Pf growth 48h 11.7µM*, Cycloheximide cs 6.4, NS1 function inh -32.1%, Sm TGR inh 2.0% and Shiga inhibitor 19.7.
`CC1CCCN(C(=O)NC2CC(=O)N(c3ccc4c(c3)OCCO4)C2)C1` (configuration not stated) gave Pf growth 96h 6.5%, Pf growth 48h inconclusive and Sm TGR inh -0.7%.
For COc1cccc(C2C(C(=O)Nc3ccc(C)cc3C)=C(C)Nc3ncnn32)c1OC (configuration not stated) the results were Pf growth 96h -11.4%, Pf growth 48h 11.7µM*, Cycloheximide cs -2.2, NS1 function inh -1.4%, Sm TGR inh -22.6% and Shiga inhibitor -0.8.
For CCCc1cc(=O)oc2cc(C)cc(OCC(=O)NC3CC3)c12 the results were Pf growth 96h 2.08µM*, Pf growth 48h 1.65µM*, Cycloheximide cs -5.7, NS1 function inh 3.8%, Sm TGR inh -12.1% and Shiga inhibitor -4.2.
For O=C(CCC(=O)N1CCOCC1)NCCc1ccccc1 the results were Pf growth 96h 76.3%, Pf growth 48h 84.4% and Sm TGR inh -9.0%.
For COc1cc(Cl)c(C)cc1NC(=O)c1cnc(N2CCCCC2)c2ccccc12 the results were Sm TGR inh -0.3%.
CC1(C)CC(C)(O)N(Cc2ccccc2)C(=S)N1 (configuration not stated) was read as Pf growth 96h inconclusive, Pf growth 48h 1.3%, Cycloheximide cs 5.6, NS1 function inh -2.9%, Sm TGR inh -26.6% and Shiga inhibitor -4.1.
CCN(CC)S(=O)(=O)c1cc(NC(=O)C(C)N2CCN(c3ccccn3)CC2)ccc1C (configuration not stated) was read as Pf growth 96h 3.7µM*, Pf growth 48h 11.7µM*, Cycloheximide cs 1.6, Sm TGR inh -8.4% and Shiga inhibitor 11.3.
`O=C(CCOc1ccccc1F)N1CCN(c2ccccc2O)CC1` gave Pf growth 96h 24.8%, Pf growth 48h 68.0%, Cycloheximide cs 30.7*, Sm TGR inh -28.8% and Shiga inhibitor 70.0*.
For COc1cc(C(=O)NCC(=O)Nc2c(C)cccc2C)ccc1OCc1ccccc1 the results were Pf growth 96h -49.6%, Pf growth 48h inconclusive and Sm TGR inh -8.8%.

Screens deposited in PubChem BioAssay by National Center for Advancing Translational Sciences (NCATS).
